In all, about 360,000 compounds went through this assay and about 25,000 (6.9%) were called active. Not shown: some 9% with an inconclusive outcome. Only a selection was taken, and actives are over-represented in it overall. Values without a mark were called inactive. Calls follow the shape of the dose curve; as a rule, active = well fitted inhibition curve with a large enough effect; inconclusive = small, poorly fitted or top-dose-only effect; inactive = flat fitted curve, though single readings scatter.
What follows are compounds tested against Luciferin 4-monooxygenase (Photinus pyralis) (UniProt P08659) (assay: qHTS profiling assay for firefly luciferase inhibitor/activator using purifed enzyme and Km concentrations of substrates (counterscreen for miR-21 project)). Settings: purified FLuc, luminescence inhibition; series mostly up to 57.5 µM; activity change, negative = inhibition: at the top concentration.
Sequence of Luciferin 4-monooxygenase (Photinus pyralis) (P08659 whole entry, looked up): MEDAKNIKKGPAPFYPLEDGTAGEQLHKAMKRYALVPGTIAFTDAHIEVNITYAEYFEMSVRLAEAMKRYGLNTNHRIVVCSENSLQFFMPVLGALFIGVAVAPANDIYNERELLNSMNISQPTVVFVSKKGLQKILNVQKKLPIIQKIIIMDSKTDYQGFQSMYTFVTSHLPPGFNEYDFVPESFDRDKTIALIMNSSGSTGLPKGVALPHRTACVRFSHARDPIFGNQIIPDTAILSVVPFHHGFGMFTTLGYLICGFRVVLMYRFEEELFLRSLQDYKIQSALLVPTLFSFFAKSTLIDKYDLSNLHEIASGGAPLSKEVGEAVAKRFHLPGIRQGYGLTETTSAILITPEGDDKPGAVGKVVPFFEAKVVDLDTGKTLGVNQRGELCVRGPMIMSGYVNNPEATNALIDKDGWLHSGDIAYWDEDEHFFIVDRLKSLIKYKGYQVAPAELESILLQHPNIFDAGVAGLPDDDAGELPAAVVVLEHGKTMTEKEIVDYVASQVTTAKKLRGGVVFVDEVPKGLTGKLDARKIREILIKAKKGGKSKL
In short: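 Biochemical qHTS of compounds, final roughly 60 µM downward over six points, against 10 nM purified firefly luciferase using Km concentrations of substrates (10 uM D-luciferin, 10 uM ATP) in Tris acetate pH 7.5 buffer; luminescence output.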
For `COc1ccc(OCCn2cc(C(=O)C3CCCCC3)c3ccccc32)cc1`, the “activity change, negative = inhibition” value was 2.81%.
In the case of `Cc1cccc(NC(=O)/C=C/c2ccc3c(c2)OCO3)n1`, the Potency is reported as 0.849 µM (active).
With `CCOc1ccc(NC(=O)Cn2c(=O)n(CCCC(=O)NCc3ccc4c(c3)OCO4)c(=O)c3ccccc32)cc1` the “activity change, negative = inhibition” value was -4.81%.
In the case of `NC(=O)CSc1c[nH]c2ccccc12`, the “activity change, negative = inhibition” value is reported as -10.3%.
`CCc1ccccc1NC(=O)c1ccc2snnc2c1` was tested, and the “activity change, negative = inhibition” value was -1.29%.
`O=C1NC(Nc2nc3ccccc3s2)(C(F)(F)F)C(=O)N1C1CCCCC1` (stereo not drawn) was tested, and the “activity change, negative = inhibition” value was 0.553%.
For `COc1cccc(/C=C/C(=O)OCC(=O)N2CCN(c3ccccc3)CC2)c1`, the “activity change, negative = inhibition” value was -1.28%.
With `CC(=O)c1sc(N/N=C/c2ccc(C(C)C)cc2)nc1C` the Potency was 6.01 µM (active).
With `CC(C)(C)C(=O)c1cnc(Nc2ccccc2)s1` the Potency was 6.01 µM (active).
With `NC(=O)c1ccc(NC(=O)COC(=O)c2ccc([N+](=O)[O-])cc2)cc1` the “activity change, negative = inhibition” value was -0.303%.
In the case of `COc1ccccc1CC(=O)Nc1ccc(F)cc1F`, the “activity change, negative = inhibition” value is reported as -3.36%.
With `Cc1ccc(NC(=O)Nc2ccc3oc(C)nc3c2)cc1` the Potency was 1.2 µM (active).
`OCCCN1c2ccccc2Nc2nnc(-c3ccccc3)cc21` was tested, and the Potency was 1.9 µM (active).
`Cc1ccc(N/N=C2\COC(C)(C)CC2=O)cc1` was tested, and the Potency was 7.57 µM (active).
In the case of `CCc1ccc(CN(C)Cc2nc(Cc3ccccc3)no2)nc1`, the “activity change, negative = inhibition” value is reported as 3.54%.
For `COc1ccc(/C=N/NC(=O)Nc2ccc3nsnc3c2)c(OC)c1`, the “activity change, negative = inhibition” value was -4.18%.
`Cc1ccc(C)c(N2CCN(c3ccc4cc(S(=O)(=O)N5CCC(C)CC5)ccc4n3)CC2)c1` was tested, and the “activity change, negative = inhibition” value was 0.974%.
With `Cc1cccc(N=Nc2c(C)[nH]n(-c3ccccc3)c2=O)c1` the Potency was 19 µM (active).
`Cc1ccccc1CS(=O)(=O)CC1Nc2ccc(C(=O)NCc3ccc(Cl)cc3)cc2NC1=O` (stereo not drawn) was tested, and the “activity change, negative = inhibition” value was 3.69%.
In the case of `CCN(CCCNC(=O)c1cc2cc3cc(OC)ccc3nc2s1)c1ccccc1`, the “activity change, negative = inhibition” value is reported as -6.12%.
With `CCCn1c(=O)c(C(=O)Nc2cc(C)ccn2)c(O)c2ccccc21` the “activity change, negative = inhibition” value was 1.71%.
For `O=C(NCCS(=O)(=O)N1CCN(c2ccc(F)cc2)CC1)c1ccc2c(c1)OCO2`, the “activity change, negative = inhibition” value was 0.656%.
With `O=C(CSc1nc(-c2cccc(F)c2)[nH]c1-c1ccccc1)Nc1ccc2c(c1)OCO2` the “activity change, negative = inhibition” value was -13.3%.
For `Cn1cc[n+](C)c1COc1ccc(C=O)cc1`, the “activity change, negative = inhibition” value was -0.526%.
In the case of `Cc1c(C(=O)N2CCCC2)oc2c1-c1nn(CC(=O)NCc3ccc(OC(C)C)cc3)cc1CC2`, the “activity change, negative = inhibition” value is reported as -13.6%.
For `CN(Cc1nc2ccc(F)cc2[nH]1)Cc1nc(CC2CC2)no1`, the “activity change, negative = inhibition” value was -2.03%.
For `CN(c1cccc(NC(=O)Nc2ccc(Cl)cc2)c1)S(C)(=O)=O`, the Potency was 2.39 µM (active).
In the case of `CN(Cc1ccccc1)CC(O)COc1ccc(CNCc2cc3ccccc3s2)cc1` (stereo not drawn), the “activity change, negative = inhibition” value is reported as -0.152%.
With `Cc1cc2n(n1)C(c1cc(C(C)(C)C)c(O)cc1O)Nc1ccccc1-2` (stereo not drawn) the “activity change, negative = inhibition” value was -15.3%.
In the case of `COc1cc(/C=N/NC(=S)Nc2cccnc2)cc(OC)c1O`, the Potency is reported as 10.7 µM (active).
In the case of `COc1ccc(C2C(=O)N(C3CCCCCC3)CC(=O)N2CCc2ccc(Cl)cc2)cc1OC` (stereo not drawn), the “activity change, negative = inhibition” value is reported as 1.16%.
For `O=C(/C(=C/c1cccc(Cl)c1)c1nc2ccccc2[nH]1)c1ccccc1`, the “activity change, negative = inhibition” value was -8.51%.
With `Cc1ccccc1-c1cc(C(=O)NCc2cccs2)n(CC2CC(c3cccnc3)=NO2)n1` (stereo not drawn) the “activity change, negative = inhibition” value was -1.1%.
For `O=C(Nc1cn(-c2ccccc2)nc1-c1ccccc1)c1ccccc1`, the Potency was 15.1 µM (active).
With `COc1cccc(C(=O)NNS(=O)(=O)c2ccc(F)cc2)c1` the “activity change, negative = inhibition” value was -3.77%.
In the case of `Cc1c(C=O)c2ccccc2n1CC(=O)O`, the “activity change, negative = inhibition” value is reported as -1.92%.
With `NS(=O)(=O)c1cc(C(=O)OCC(=O)NNC(=O)c2ccccc2)ccc1Cl` the “activity change, negative = inhibition” value was 2.64%.
With `CN1CCC(=NNC(=O)c2ccc(N(Cc3ccc(Cl)cc3)S(C)(=O)=O)cc2)CC1` the “activity change, negative = inhibition” value was -2.34%.
With `Cc1nnc2n1N=C(c1ccccc1)CS2` the “activity change, negative = inhibition” value was -2%.
With `CN(Cc1cc2cc(F)ccc2[nH]1)Cc1nc(-c2cnccn2)no1` the “activity change, negative = inhibition” value was 1.36%.
With `c1ccc(CNc2ncnc3[nH]ncc23)cc1` the “activity change, negative = inhibition” value was -3.6%.
In the case of `O=C(/C=C\c1ccc2c(c1)OCO2)NC1(C(=O)Nc2ccc3c(c2)OCCO3)CCCCC1`, the “activity change, negative = inhibition” value is reported as -3.09%.
With `CN(c1ccccc1)S(=O)(=O)c1cccc(NC(=O)Cc2ccc(Cl)cc2)c1` the “activity change, negative = inhibition” value was -14.1%.
For `Cc1[nH]c2c(C(=O)N3CCCC(CCC(=O)NCc4ccccc4F)C3)cccc2c1C` (stereo not drawn), the “activity change, negative = inhibition” value was -17.2%.
In the case of `NS(=O)(=O)c1ccc(NC(=O)C(=O)Nc2ccc3nc4n(c(=O)c3c2)CCCCC4)cc1`, the “activity change, negative = inhibition” value is reported as 1.12%.
With `CCSc1ncc(Cl)c(C(=O)Nc2c(C(=O)c3ccccc3)oc3ccccc23)n1` the “activity change, negative = inhibition” value was 0.97%.
`CN(CC#CCC(c1ccccc1)c1ccccc1)C(C)(C)C` was tested, and the “activity change, negative = inhibition” value was 0.573%.
For `O=C(Nc1ccccc1C(F)(F)F)c1cc(-c2ccc(O)cc2)on1`, the Potency was 26.9 µM (active).
`CC(=O)c1ccc(NC(=O)C2CCN(S(=O)(=O)c3c(C)noc3/C=C/c3ccc(C)cc3)CC2)cc1` was tested, and the “activity change, negative = inhibition” value was 1.25%.
For `O=[N+]([O-])c1ccc(N=Cc2c(O)ccc3ccccc23)cc1`, the “activity change, negative = inhibition” value was -8.44%.
For `COC(=O)CC1=NN(c2nc(C)cc(C)n2)C(=O)C1`, the “activity change, negative = inhibition” value was -2.4%.
With `COc1ccc(-c2cc(C(F)(F)F)n3nc(-c4ccccc4)cc3n2)cc1OC` the “activity change, negative = inhibition” value was -0.561%.
`COc1ccc(CCN=C2SCC(=O)N2Cc2ccccc2)cc1OC` was tested, and the “activity change, negative = inhibition” value was 1.96%.

— PubChem BioAssay AID588342 (National Center for Advancing Translational Sciences (NCATS), 2011)
Also: nearly all actives have a fitted effect of over 55% in size.
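For activity change, negative = inhibition in this document: plate controls were vehicle for no effect and reference inhibitor for full effect.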
Potency is read from the fitted curve at half-maximal effect.
